# CF NFkB inh – blocks PAF-induced NF-kB reporter in cystic fibrosis cells; inhibition, % at 5 µM; KKLEB NF-kB-GFP reporter, GFP fluorescence overnight; AID 588850; hit rate 0.86% among 360,000;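 active = at least 50% inhibition at 5 µM, scaled per plate between neutral and stimulator controls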;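 note: PAF is a Pseudomonas aeruginosa culture filtrate used as stimulus; plate controls were PAF-stimulated DMSO wells for no effect and unstimulated DMSO wells for full effect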
# HIF-2a inh – blocks HIF-2a reporter activity. 786-0 RCC cells HIF-2a reporter, luciferase luminescence, overnight. hit rate 0.72% among 360,000. inhibition, % at 18.8 µM;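 active = inhibition of the luminescence signal of 40% or more relative to plate controls, in a single-dose primary screen at 18.75 µM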
# Peg3 promoter – reduces Peg3 promoter-driven luciferase expression in HeLa; HeLa PEG-Prom luciferase reporter, luminescence, overnight; inhibition, % at 20 µM; hit rate 1.7% among 360,000; AID 588405;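 active = inhibition of at least 50% at 20 µM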
# Shn3 3UTR inh – inhibitors of Schnurri-3 3'UTR reporter in osteoblasts. AID 588674. Clone20 osteoblast Shn3 3'UTR firefly luciferase, 24 h. hit rate 0.52% among 360,000. inhibition, % at 12.5 µM;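 active = mean inhibition of at least 75% with every replicate also reaching 75%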;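 note: 0% = median of neutral control wells and 100% = pilot-screen positive control compound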
# KKLEB cytotox – counter-screen for CF NF-kB inhibitors: cytotoxicity; KKLEB CF airway cells viability, ATPlite luminescence, overnight; stronger effect = lower value; cells stimulated with P. aeruginosa culture filtrate; activity change (cytotoxicity), % at 5 µM; hit rate 0.36% among 360,000; AID 602141;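 active = corrected activity change at or below -50% at 5 µM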
# MITF TRPM1 inh – reduces MITF-dependent TRPM1 promoter luciferase signal. SK-MEL-5 TRPM1 promoter luciferase, 24 h. inhibition, % at 12.5 µM. hit rate 0.83% among 330,000. AID 488899;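 active = mean inhibition across replicates of 60% or more, whatever share of single replicates reaches that level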
# The depositor's hits bear a star; nt = no result given. An excerpt weighted towards active compounds, which were near 2.8% of everything screened.
SMILES,CF NFkB inh,HIF-2a inh,Peg3 promoter,Shn3 3UTR inh,KKLEB cytotox,MITF TRPM1 inh
Cc1cc(C)n(-c2nc(Nc3ccccc3C(F)(F)F)nc(-n3nc(C)cc3C)n2)n1,38,16,86*,97*,-14,7
CSCC[C@H](NC(=O)[C@@H]1Cc2c([nH]c3ccccc23)C2c3ccccc3C(=O)N21)C(=O)NCC1CCCO1 (some centres not stated),-16,14,10,9,-2,11
C#CCOCCOCCOCCNc1nc(N2CCN(C(=O)CCCCCCCCCCNC(=O)[C@H](CCCCN)n3cc(C)nn3)CC2)nc(N2CCN(C(=O)CCCCCCCCCCNC(=O)[C@@H]([C@H](C)O)n3cc(C)nn3)CC2)n1,-3,5,50*,10,11,39
Oc1ccc2ccccc2c1C=NNc1ccccn1,77*,-160,-79,72,-81*,-8
O=c1c2ccccc2ncn1-c1ccc2c(c1)OCCO2,3,-55,-59,-22,7,-40
O=C(O)c1c[nH]c2ccc([N+](=O)[O-])cc2c1=O,28,13,0,8,-5,-3
Cc1cccc(NS(=O)(=O)c2ccc(C)c(C(=O)NCC(c3cccs3)N3CCOCC3)c2)c1 (configuration not stated),-3,13,1,9,3,nt
CC(=O)Nc1cccc(NC(=O)CSc2ncc(C(=O)Nc3ccccc3)c(=O)n2C)c1,26,1,105*,10,3,67*
Clc1ccccc1/C=N/Nc1cc(N2CCOCC2)ncn1,23,-164,-118,-117,-14,-59
CC1CCCN(C(=O)c2cc(S(=O)(=O)N3CCCCC3)c[nH]2)C1 (configuration not stated),22,8,4,-2,-2,7
O=C(CCc1nnc(-c2ccc(-c3ccccc3)cc2)o1)NCCc1ccccn1,-20,40*,-114,14,14,18
CC[n+]1c(/C=C/c2ccc(OC)c(OC)c2)ccc2ccccc21,-10,-199,-295,-108,-5,-74
CCc1ccc(/C=C2\SC(=S)N(CCCC(=O)N(CCO)c3ccccc3)C2=O)cc1,20,65*,76*,8,-17,nt
COC(=O)c1[nH]c2ccc(Cl)cc2c1NC(=O)CCN1CCN(C2CCCCC2)CC1,3,18,4,-13,-1,3
CCOc1ccc(-c2c(C(=O)N/N=C/c3cccc(Br)c3)nnn2-c2nonc2N)cc1,38,2,56*,13,-35,3
N#C/C(=C/c1ccc(N2CCCCC2)o1)c1cccc(F)c1,-12,-339,-298,60,11,-103
COc1ccc2c(-c3cc4ccc(OCc5ccc(F)cc5)cc4oc3=O)cc(=O)oc2c1,15,-41,76*,27,-25,32
CC(C)N1CCN(c2ccc(OCC3COC(Cn4cncn4)(c4ccc(Cl)cc4Cl)O3)cc2)CC1 (configuration not stated),6,6,47,95*,-5,-4
CN(C)S(=O)(=O)c1cccc(NC(=O)c2cncc(Br)c2)c1,14,-13,-6,-29,-2,-13
O=C(O)c1ccccc1C(=O)Nc1ccccc1,-6,1,6,-8,14,3
CC(C)C(NC(=O)C12CC3CC(CC(C3)C1)C2)C(=O)N/N=C/C1=C(N2CCOCC2)C(=C\c2ccc([N+](=O)[O-])cc2)/CC1 (configuration not stated),91*,5,30,-4,-100*,-6
O=C(C[C@H]1C/C=C\C[C@H](NC(=O)OCC2c3ccccc3-c3ccccc32)C(=O)OC[C@H](Cc2ccccc2)NC1=O)N[C@H](CO)Cc1ccccc1,16,0,75*,20,-17,2
CCc1ccc(/C(C)=N/NS(=O)(=O)c2ccc(OC)cc2)s1,-21,9,9,11,5,1
CCOc1ccccc1N1CCN(CC(=O)Nc2ccccc2C(=O)NC2CC2)CC1,2,16,29,39,8,11
C#CC[N+]1(CC#Cc2cccc(C)c2)CCCCC1,6,22,-1,9,0,-3
Cc1ccc(/C=C/C(=O)NC(=S)Nc2ccc(S(=O)(=O)Nc3cc(C)on3)cc2)cc1,-40,13,-9,-19,0,0
